Data reported in PubChem BioAssay AID1159580 (chemical genetic matrix, 2015).
Values joined by “and” are separate entries in the source; they are usually repeats but may differ in a detail not shown here. Equal values may be shown once. In all, about 5,500 compounds went through this assay and about 2,000 (36%) were called active. Roughly 18% stayed inconclusive and do not appear here. Rule as the data show it: active = normalized growth mostly below about 0.91 (no sharp cut-off); inconclusive = no clear call, values can overlap the other calls; inactive = mostly above about 0.92. This is one part of the list.

Test: chemical genetic growth profiling, strain panel (AID 1159580);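 also: tested at 20 µM; growth read once vehicle control cultures reached saturation at 30 °C; 1 = growth at the plate median or of vehicle wells; lower values mean less growth of the strain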
Conditions: S. cerevisiae deletion strains, growth OD

Measured: normalized growth

ClC1=C(Cl)C2(Cl)C3C4C=CC(C4)C3C1(Cl)C2(Cl)Cl (configuration not stated)
active: locus YJL129C, strain trk1, stronger effect = lower value 0.85
inactive: locus YAL013W, strain DEP1, stronger effect = lower value 0.989 | locus YAL021C, strain ccr4, stronger effect = lower value 0.987 | locus YAL026C, strain drs2, stronger effect = lower value 0.993 | locus YAL030W, strain snc1, stronger effect = lower value 1 | locus YBL061C, strain skt5, stronger effect = lower value 1.01 | locus YBR009C, strain hhf1, stronger effect = lower value 0.992 | locus YBR021W, strain FUR4, stronger effect = lower value 1 | locus YBR023C, strain chs3, stronger effect = lower value 0.997 | locus YBR171W, strain sec66, stronger effect = lower value 0.988 | locus YBR229C, strain ROT2, stronger effect = lower value 0.997 | locus YBR231C, strain swc5, stronger effect = lower value 1 | locus YBR279W, strain paf1, stronger effect = lower value 1.01 | locus YCL011C, strain gbp2, stronger effect = lower value 0.999 | locus YCL016C, strain dcc1, stronger effect = lower value 0.999 | locus YCL029C, strain bik1, stronger effect = lower value 0.972 | locus YCL061C, strain MRC1, stronger effect = lower value 0.993 | locus YCL069W, strain vba3, stronger effect = lower value 0.997 | locus YCR088W, strain abp1, stronger effect = lower value 0.991 | locus YDL005C, strain med2, stronger effect = lower value 0.999 | locus YDL035C, strain GPR1, stronger effect = lower value 0.949 | locus YDL040C, strain nat1, stronger effect = lower value 0.998 | locus YDL074C, strain BRE1, stronger effect = lower value 0.969 | locus YDL101C, strain DUN1, stronger effect = lower value 0.993 | locus YDL134C, strain PPH21, stronger effect = lower value 0.992 | locus YDL185W, strain tfp1, stronger effect = lower value 1 | locus YDL192W, strain arf1, stronger effect = lower value 0.997 | locus YDR001C, strain nth1, stronger effect = lower value 0.996 | locus YDR069C, strain doa4, stronger effect = lower value 0.99 | locus YDR101C, strain arx1, stronger effect = lower value 1 | locus YDR137W, strain rgp1, stronger effect = lower value 0.956 | locus YDR150W, strain NUM1, stronger effect = lower value 1 | locus YDR159W, strain sac3, stronger effect = lower value 0.901 | locus YDR162C, strain NBP2, stronger effect = lower value 1 | locus YDR195W, strain ref2 0.955 | locus YDR297W, strain sur2, stronger effect = lower value 1 | locus YDR318W, strain mcm21, stronger effect = lower value 0.981 | locus YDR334W, strain swr1, stronger effect = lower value 0.993 | locus YDR335W, strain msn5, stronger effect = lower value 1 | locus YDR388W, stronger effect = lower value 0.985 | locus YDR392W, strain spt3, stronger effect = lower value 1 | locus YDR502C, strain sam2, stronger effect = lower value 0.994 | locus YEL003W, strain gim4, stronger effect = lower value 1 | locus YEL037C, strain rad23, stronger effect = lower value 1 | locus YEL061C, strain CIN8 (second series), stronger effect = lower value 1 | locus YEL061C, strain CIN8, stronger effect = lower value 1 | locus YER015W, strain faa2, stronger effect = lower value 1 | locus YER016W, strain bim1, stronger effect = lower value 0.994 | locus YER110C, stronger effect = lower value 0.99 | locus YER111C, strain swi4, stronger effect = lower value 1 | locus YER155C, strain BEM2 (second series), stronger effect = lower value 0.998 | locus YER155C, strain BEM2, stronger effect = lower value 0.978 | locus YER167W, strain BCK2, stronger effect = lower value 0.977 | locus YFR010W, strain ubp6, stronger effect = lower value 0.988 | locus YGL078C, strain dbp3, stronger effect = lower value 1 | locus YGL086W, strain mad1, stronger effect = lower value 0.967 | locus YGL167C, strain pmr1, stronger effect = lower value 0.983 | locus YGL173C, strain kem1, stronger effect = lower value 0.992 | locus YGL227W, strain vid30, stronger effect = lower value 0.996 | locus YGL240W, strain doc1, stronger effect = lower value 0.981 | locus YGL248W, strain PDE1, stronger effect = lower value 0.997 | locus YGL253W, strain hxk2, stronger effect = lower value 0.983 | locus YGR078C, strain PAC10, stronger effect = lower value 1.01 | locus YGR135W, strain pre9, stronger effect = lower value 0.982 | locus YGR229C, strain SMI1, stronger effect = lower value 0.952 | locus YGR252W, strain gcn5, stronger effect = lower value 0.961 | locus YHR013C, strain ard1, stronger effect = lower value 1.08 | locus YHR027C, strain rpn1, stronger effect = lower value 0.988 | locus YHR030C, strain SLT2, stronger effect = lower value 1 and 0.976 | locus YHR079C, strain IRE1 (second series), stronger effect = lower value 0.983 | locus YHR079C, strain IRE1, stronger effect = lower value 0.979 | locus YHR094C, strain hxt1, stronger effect = lower value 1 | locus YHR129C, strain ARP1, stronger effect = lower value 1 | locus YHR142W, strain chs7, stronger effect = lower value 1.01 | locus YHR200W, strain rpn10, stronger effect = lower value 0.99 | locus YIL066C, strain RNR3, stronger effect = lower value 0.941 | locus YIL073C, strain SPO22, stronger effect = lower value 0.874 | locus YIL125W, strain kgd1, stronger effect = lower value 1 | locus YIR030C, strain dcg1, stronger effect = lower value 0.991 | locus YJL092W, strain hpr5, stronger effect = lower value 0.992 | locus YJL095W, strain BCK1 (second series), stronger effect = lower value 0.994 | locus YJL095W, strain BCK1, stronger effect = lower value 1.01 and 1.03 | locus YJL115W, strain asf1, stronger effect = lower value 0.989 | locus YJL134W, strain LCB3, stronger effect = lower value 0.999 | locus YJL154C, strain vps35, stronger effect = lower value 0.992 | locus YJL164C, strain tpk1, stronger effect = lower value 0.981 | locus YJL166W, strain qcr8, stronger effect = lower value 0.99 | locus YJL168C, strain set2, stronger effect = lower value 0.991 | locus YJL187C, strain SWE1 (second series), stronger effect = lower value 1 | locus YJL187C, strain SWE1, stronger effect = lower value 1.01 | locus YJR043C, strain POL32, stronger effect = lower value 0.981 | locus YJR066W, strain TOR1, stronger effect = lower value 0.975
